Assay results from the supplement of paper PMC6555819.

System: VDR:RXRa (NR concentration 270 nM, RXRa partner concentration 90 nM)
Test: PBM binding z-score (relative to random genomic background probes); higher = stronger binding; sequences stand for … in GC…GCGATTGACAGCGTAGAATGAAGG
Method: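 Protein-binding microarray (Agilent 4x180K custom design, double-stranded 60-nt probes: 5' GC cap, 34-nt variable region, 24-nt constant primer region; full probe sequence given). Purified or IVT nuclear receptor:RXRα heterodimers (3:1 NR:RXRα, mostly 270:90 nM) or homodimers were incubated for 1 h in PBS with 2% milk and no ligand, then detected with Alexa488 antibodies. Fluorescence from o1-orientation probes (~5 replicates averaged) was converted to z-scores against 500 random hg19 background probes. Variable regions are seed direct-repeat (DR0–DR5) sites, all their single-nucleotide variants and half-site ablations.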

Sequence	PBM binding z-score
CCCATTAGTTGACCATAAGGGCAACCGAAGCTCG	0.855
CAGCCTAGATCAGGGCCAGTATAGGAGGAACGTT	-0.746
AGAACGAGGGCACGCTGAGTTCATAGCAGAGTAG	6.39
TCATATAGGTACATGCTAGGTGAAAGTCCGATCT	0.884
ATGTCTAGGTAAAGTTCAGTGAAAGATCGATAGA	1.8
CTCGCAAGGTCGTGCTCAGGTGAGTATACCAAAC	2.24
GCTTGTAGATCATGGTTAAGAAAGACTAAGCTAA	-0.404
CCTGACAGGTGAAAGGTAACTCAGTCTGGTACGC	0.319
GCTAGTTGGTGAGTAAAAGGTCACACACCGGTCG	3.72
TCTTGTAGATCAAAGGATAAGAAAGCCGAAGCCT	0.22
GCTTACGGGTCTAAGGTTATAGCATGAATAGAAT	1.01
GGAACGAGAGCATTCGAGTTGATAGCATGGCGAT	-0.115
TCATATAGATAAAAGGTGAAAGTCGGTGTGGTAA	1.35
TCTATTAGTTGATTAGGGCAGCCGAAACAGCGGA	0.607
TTACCAAGGTGAAGGTCCTTGATCCCTCTGTAGA	0.388
ATCGAAAGGTCGAAGGTTAGTATACCCACCCGAA	3.14
GCTTGTAGATTAAGGTTAAGAAAGACTAAGCTAA	0.125
ACTAGTTGGTGAGCTGAGGTCACACACAATTCGG	3.55
GCTTGTAGATCAAGGGTAAGAAAGACTAAGCTAA	-0.559
GCAGACAGGTGAAACGCAGGCAACTCAGGGTGGC	-0.567

Sequence	PBM binding z-score
TAGCCTAGGTCATTCAGGAGCCAGTATAGAAAGC	2.21
TTACCAAGGTGAAAGGACGTTGATGCACGCCTTG	0.0674
ACTGACAGGTGAGTGAAGGTAACTCAGCTGGACG	-0.322
CCTACTGGGCCATAAGGTCATTGATATCAACGTT	3.71
GCATATAGGTAATACAAGGTGAGAGTCCGATTGT	0.351
CCTATTAGTTGACCATAGGGGCAACCGAAGCTCG	0.497
ACAGACAGGTTAGTGAAGGTAACTCAGCTGGACG	-0.0325
CGTCCAAGTTCAGCAGGTCAGTGAAAGCGACGTG	2.86
TCTTGTAGATCTACAGGAGGTTAAGAAAGATCGA	0.41
GGAACGATGGCATTCGAGTTGATAGCATGGCGAT	-0.32
ATATGTAGGTTACATCCGGGTCATTCGGGCTATG	3.9
TCTATTAGTTGATTAGGGCATCCGAAACAGCGGA	0.719
ATCGAAAGGTCGAACGTGAGTATACCCACCCGAA	2.88
CGAACTAGGTCATCTAGGACAGTGAATACATTGA	3.73
CCTGCTAGGTCAATGTTCAGCTAAAGCAGCTCGC	1.05
GCTATTAGTTGTAAGGGCAACCGAATGATTCTCG	0.148
TCATATAGGGAATACAGGTGAAAGTCGGCATCTA	1.11
CCGACTGGGCCAGAAAGGTTACCATACCATCCGG	0.479
GCTAGCACGCCATTTGGGTCACTCAATGACGGGC	-0.0776
CAAACTAGGCCACCGGAAGGTCAAAGTCCGCATG	3.2
